Data taken from PubChem BioAssay.
Activity calls are given as the source filed them.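 Rule for the calls, unless noted: active = inhibition at or above 50% at 10 µM; inactive = inhibition below 50%.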

Experiments:
[1] = inhibitors of TNFa-induced NFkB p65 translocation, primary screen, imaging, HUVEC, MLSMR starter and 10KST1 sets (AID 438;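 active = inhibition above 20% together with a positive visual image hit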;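 note: compound added about 3h40 before a 20 min TNFalpha stimulation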;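 for inhibition: signal is the nuclear over cytoplasmic p65 intensity ratio per well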); conditions: HUVEC TNFa-induced p65 nuclear translocation; cell count: measured here: nuclei count (cytotoxicity indicator), at 2.08 µM; inhibition: at 2 µM, stronger effect = higher value, 0% TNFa-plus-vehicle, 100% no-TNFa wells
[2] = inhibitors of mutant huntingtin aggregation, primary screen, imaging, exon1htt(103Q)mCFP cells, high-content imaging (AID 483;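 active = visual image review flags a hit and inhibition of aggregation exceeds 20%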;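 note: compound exposure lasted 3 days before fixation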;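 for nuclei count: percent of the per-plate median nuclei count of sample wells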); conditions: exon1htt(103Q)mCFP cell line, aggregate imaging, at 2 µM; inhibition of aggregation: stronger effect = higher value; nuclei count: measured here: cell count, toxicity
[3] = inhibitors of E-selectin induction by TNFa, primary screen, imaging, HUVEC, immunofluorescence, MLSMR starter and 10KST1 sets (AID 487;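 active = visually confirmed hit in the image check and inhibition above 20%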;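 for inhibition: signal is fraction of cell area covered by stained E-selectin grains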;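 for nuclei count: 100% = median nuclei count of all wells on the same plate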); conditions: HUVEC TNFalpha-induced E-selectin immunofluorescence imaging, at 2 µM; inhibition: stronger effect = higher value; nuclei count: measured here: cell number, toxicity
[4] = target: Voltage-gated potassium channel subunit beta-2 (Rattus norvegicus) (UniProt P62483); assay: KvBeta enzyme negative modulators, primary screen, biochemical, NADPH fluorescence (AID 622;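 active = fluorescence slope higher than the sample average by over 3 SD, cut at about -0.22 in these data, passing the limit was not always enough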;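 note: slope of raw intensity against log time taken from 70 to 1610 s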); conditions: recombinant KvBeta, 4-cyanobenzaldehyde reduction, at 10 µM, stronger effect = higher value
[5] = target: Voltage-gated potassium channel subunit beta-2 (Rattus norvegicus) (UniProt P62483); assay: KvBeta positive modulators, primary screen, biochemical, NADPH fluorescence (AID 623;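 active = NADPH fluorescence slope more negative than the mean of all samples by about 3 SD, 99.7% confidence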;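 note: fluorescence intensity change per second fitted from 20 to 320 s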); conditions: Recombinant KvBeta, NADPH fluorescence decrease slope, 10 min; at 10 µM; stronger effect = lower value
[6] = target: Alpha-2C adrenergic receptor (Homo sapiens) (UniProt P18825); assay: modulators of alpha2C/GIRK thallium flux, primary screen, cell-based, HEK293 alpha2C/GIRK1/2 (AID 624;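 active = fluorescence slope after compound addition differing from the mean of all screened samples at 99.7% confidence, in either direction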;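 note: slope of fluorescence ratio to pre-addition baseline per second over 15 to 24 s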); conditions: thallium flux BTC fluorescence, at 10 µM, actives lie on both sides
[7] = inhibitors of Sendai virus-induced IRF3 signaling, primary screen, TLR/RLR signaling modifier project, cell-based, Sendai virus stimulus, luciferase, 10K MLSCN set (AID 602276); conditions: HEK293 RL24 IRF3 luciferase reporter, at 10 µM, stronger effect = higher value;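 note: firefly luciferase from ISG56 promoter only with Renilla not read in this screen; 0% = Sendai virus plus DMSO and 100% = medium plus DMSO without virus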
[8] = inhibitors of poly I:C-induced TLR3 signaling, primary screen, cell-based, poly I:C stimulus, luciferase, 10K MLSCN set (AID 602277;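 active = inhibition of the reporter signal at or above 50%; inactive = inhibition below 50%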); conditions: HEK293-TLR3 RL24 IRF3 luciferase reporter, at 10 µM, stronger effect = higher value

Chain of Voltage-gated potassium channel subunit beta-2 (Rattus norvegicus) (P62483 whole entry, looked up): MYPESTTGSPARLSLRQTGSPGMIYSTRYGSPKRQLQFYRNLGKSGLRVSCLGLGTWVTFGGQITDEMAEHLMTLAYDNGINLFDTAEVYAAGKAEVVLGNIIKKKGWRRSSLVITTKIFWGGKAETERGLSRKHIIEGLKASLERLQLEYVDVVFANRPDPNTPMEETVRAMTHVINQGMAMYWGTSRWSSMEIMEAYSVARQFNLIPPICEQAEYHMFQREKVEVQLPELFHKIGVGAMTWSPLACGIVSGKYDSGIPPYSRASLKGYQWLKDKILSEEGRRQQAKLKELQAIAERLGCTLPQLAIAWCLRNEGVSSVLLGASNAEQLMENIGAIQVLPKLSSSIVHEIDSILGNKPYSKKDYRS
Chain of Alpha-2C adrenergic receptor (Homo sapiens) (P18825 whole entry, looked up): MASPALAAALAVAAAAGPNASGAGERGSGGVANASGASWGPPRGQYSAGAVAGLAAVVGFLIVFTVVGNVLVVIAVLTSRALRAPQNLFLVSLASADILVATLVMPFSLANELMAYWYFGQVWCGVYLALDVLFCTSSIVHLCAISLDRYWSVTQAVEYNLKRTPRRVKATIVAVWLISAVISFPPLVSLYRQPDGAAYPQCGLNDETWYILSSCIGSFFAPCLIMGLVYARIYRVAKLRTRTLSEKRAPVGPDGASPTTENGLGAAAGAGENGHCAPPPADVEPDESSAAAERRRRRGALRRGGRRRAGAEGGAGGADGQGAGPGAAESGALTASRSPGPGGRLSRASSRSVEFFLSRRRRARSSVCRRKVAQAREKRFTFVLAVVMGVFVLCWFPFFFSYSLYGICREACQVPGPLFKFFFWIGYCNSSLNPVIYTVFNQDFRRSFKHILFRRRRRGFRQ

Row | SMILES | cell count [1] | inhibition [1] | inhibition of aggregation [2] | nuclei count [2] [%] | inhibition [3] | nuclei count [3] [%] | fluorescence slope [4] | NADPH fluorescence slope [5] | slope [6] | inhibition [7] | inhibition [8]
1 | Cc1nnc(C)c2c(C)n(Cc3ccc4c(c3)OCO4)c(C)c12 | 679 | 6.2% (inactive) | 4.3% (inactive) | 74.3 | -8.3% (inactive) | 95.8 | -0.517 (inactive) | 4.5e-06 (inactive) | 0.0037 (inactive) | -9.5% (inactive) | -7.65% (inactive)
2 | Nc1ncnc(Nc2ccccc2C(F)(F)F)n1 | 382 | -3.3% (inactive) | -11.5% (inactive) | 100 | -8% (inactive) | 107 | -0.487 (inactive) | 4.7e-05 (inactive) | 0.00593 (inactive) | -28.4% (inactive) | -11.7% (inactive)
3 | N#Cc1c2n(c(=O)[nH]c1=O)CCCCC2 | 270 | 14.4% (inactive) | 18.2% (inactive) | 113 | 16.1% (inactive) | 110 | -0.5 (inactive) | -0.000252 (inactive) | 0.00665 (inactive) | -7.37% (inactive) | 0.231% (inactive)
4 | COC(=O)Nc1nc2c(C)cccc2s1 | 299 | 0.7% (inactive) | -2.9% (inactive) | 95.7 | -33.7% (inactive) | 101 | -0.469 (inactive) | 9.8e-07 (inactive) | 0.0031 (inactive) | -14.5% (inactive) | -45% (inactive)
5 | Cc1cccc(C)c1OCc1nnc(SCC(=O)Nc2ccccc2F)o1 | 592 | -12% (inactive) | 21.8% (inactive) | 67.2 | 4% (inactive) | 109 | -0.558 (inactive) | -3e-05 (inactive) | 0.00659 (inactive) | 16.4% (inactive) | 25.4% (inactive)
6 | Cc1onc(-c2c(Cl)cccc2Cl)c1C(N)=O | 406 | 6.3% (inactive) | -2.8% (inactive) | 98.3 | -52% (inactive) | 98.7 | -0.5 (inactive) | 2.7e-05 (inactive) | 0.00603 (inactive) | -11.6% (inactive) | 7.29% (inactive)
7 | c1ccc2c(c1)nc(NCCN1CCOCC1)c1nncn12 | 508 | 3.2% (inactive) | 25.2% (inactive) | 85.4 | -51.1% (inactive) | 99.2 | -0.587 (inactive) | -4e-05 (inactive) | 0.00643 (inactive) | 12.4% (inactive) | 37.9% (inactive)
8 | CCC(=O)Nc1cc2nn(-c3ccccc3)nc2cc1Cl | 442 | -2.1% (inactive) | 7.1% (inactive) | 105 | -94.2% (inactive) | 255 | -0.413 (inactive) | -5.9e-07 (inactive) | 0.00584 (inactive) | -10.5% (inactive) | -46.9% (inactive)
9 | CCN(CC)c1ccc2cc(-c3nc4ccccc4[nH]3)c(=O)oc2c1 | 437 | 11.7% (inactive) | 90.2% (active) | 98.9 | -74.3% (inactive) | 116 | -0.313 (inactive) | 4.5e-05 (inactive) | 0 (active) | 20.9% (inactive) | 32.6% (inactive)
